What was measured:
[1] = target: T1, Serine/threonine-protein kinase TBK1 (Homo sapiens) (UniProt Q9UHD2); details: at 1 µM;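 note: values are mean inhibition of TBK1, screened as part of the GSK published kinase inhibitor set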
T1 sequence (whole entry): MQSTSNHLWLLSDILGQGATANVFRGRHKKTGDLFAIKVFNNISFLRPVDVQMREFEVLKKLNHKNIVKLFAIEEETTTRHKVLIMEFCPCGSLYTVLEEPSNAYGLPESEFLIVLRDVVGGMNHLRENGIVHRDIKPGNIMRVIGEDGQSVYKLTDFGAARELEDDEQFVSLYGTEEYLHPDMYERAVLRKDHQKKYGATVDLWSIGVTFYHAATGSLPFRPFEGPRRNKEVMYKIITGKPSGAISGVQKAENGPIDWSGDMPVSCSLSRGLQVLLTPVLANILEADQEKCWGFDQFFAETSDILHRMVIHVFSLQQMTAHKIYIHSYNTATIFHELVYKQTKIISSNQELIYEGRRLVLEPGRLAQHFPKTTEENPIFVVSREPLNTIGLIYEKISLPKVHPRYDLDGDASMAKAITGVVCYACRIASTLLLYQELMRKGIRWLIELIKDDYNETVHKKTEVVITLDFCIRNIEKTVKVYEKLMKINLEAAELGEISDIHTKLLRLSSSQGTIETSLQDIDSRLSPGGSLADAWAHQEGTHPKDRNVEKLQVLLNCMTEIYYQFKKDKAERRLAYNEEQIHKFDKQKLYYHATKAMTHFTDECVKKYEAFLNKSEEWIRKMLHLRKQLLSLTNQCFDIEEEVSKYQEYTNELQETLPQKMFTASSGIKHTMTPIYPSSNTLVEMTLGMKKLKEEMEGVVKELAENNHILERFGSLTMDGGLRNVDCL

[2] = target: T2, Testis-specific serine/threonine-protein kinase 1 (Homo sapiens) (UniProt Q9BXA7); details: at 0.1 µM
T2 sequence (whole entry): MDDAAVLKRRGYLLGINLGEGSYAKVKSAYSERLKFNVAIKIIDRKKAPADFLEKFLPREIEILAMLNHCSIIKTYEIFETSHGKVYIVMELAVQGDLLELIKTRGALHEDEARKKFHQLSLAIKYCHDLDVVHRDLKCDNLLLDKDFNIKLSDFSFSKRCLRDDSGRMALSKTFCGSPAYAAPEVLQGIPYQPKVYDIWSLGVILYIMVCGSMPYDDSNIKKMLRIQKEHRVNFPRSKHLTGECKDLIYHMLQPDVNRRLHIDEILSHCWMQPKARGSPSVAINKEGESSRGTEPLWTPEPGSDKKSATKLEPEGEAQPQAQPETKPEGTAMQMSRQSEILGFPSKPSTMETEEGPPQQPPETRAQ

[3] = target: T2, Testis-specific serine/threonine-protein kinase 1 (Homo sapiens); details: at 1 µM
[4] = target: T3, Testis-specific serine/threonine-protein kinase 2 (Homo sapiens) (UniProt Q96PF2); details: at 0.1 µM
T3 sequence (whole entry): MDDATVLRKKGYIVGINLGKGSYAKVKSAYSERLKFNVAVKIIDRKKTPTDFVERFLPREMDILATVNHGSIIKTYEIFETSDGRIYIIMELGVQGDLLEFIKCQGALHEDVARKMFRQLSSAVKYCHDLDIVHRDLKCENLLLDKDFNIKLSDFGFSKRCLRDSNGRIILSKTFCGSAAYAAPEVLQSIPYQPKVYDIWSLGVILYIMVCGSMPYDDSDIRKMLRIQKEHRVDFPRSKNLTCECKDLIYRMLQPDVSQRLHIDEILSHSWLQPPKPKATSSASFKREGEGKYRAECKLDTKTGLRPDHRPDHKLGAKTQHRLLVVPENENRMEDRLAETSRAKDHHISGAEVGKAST

[5] = target: T3, Testis-specific serine/threonine-protein kinase 2 (Homo sapiens); details: at 1 µM
[6] = target: Casein kinase I isoform alpha (Homo sapiens) (UniProt P48729); details: at 0.1 µM
[7] = target: Casein kinase I isoform alpha (Homo sapiens) (UniProt P48729); details: at 1 µM
[8] = target: Casein kinase I isoform gamma-1 (Homo sapiens) (UniProt Q9HCP0); details: at 0.1 µM
[9] = target: Casein kinase I isoform gamma-1 (Homo sapiens) (UniProt Q9HCP0); details: at 1 µM
[10] = target: Casein kinase I isoform gamma-2 (Homo sapiens) (UniProt P78368); details: at 0.1 µM
[11] = target: Casein kinase I isoform gamma-2 (Homo sapiens) (UniProt P78368); details: at 1 µM
[12] = target: Casein kinase I isoform gamma-3 (Homo sapiens) (UniProt Q9Y6M4); details: at 0.1 µM
[13] = target: Casein kinase I isoform gamma-3 (Homo sapiens) (UniProt Q9Y6M4); details: at 1 µM
[14] = target: Cyclin-dependent kinase 1 (Homo sapiens) (UniProt P06493); details: at 0.1 µM
[15] = target: Cyclin-dependent kinase 1 (Homo sapiens) (UniProt P06493); details: at 1 µM
[16] = target: Cyclin-dependent kinase 2 (Homo sapiens) (UniProt P24941); details: at 0.1 µM
[17] = target: Cyclin-dependent kinase 2 (Homo sapiens) (UniProt P24941); details: at 1 µM
[18] = target: Cyclin-dependent kinase 2 (Homo sapiens) (UniProt P24941); details: at 0.1 µM; remark: listed apart in the source
[19] = target: Cyclin-dependent kinase 2 (Homo sapiens) (UniProt P24941); details: at 1 µM; remark: listed apart in the source
[20] = target: CDK3/Cyclin E (Homo sapiens) (UniProt P24864+Q00526); details: at 0.1 µM;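 note: reported percentages are mean inhibition values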
Sequence of CDK3/Cyclin E (Homo sapiens) (P24864 whole entry, looked up): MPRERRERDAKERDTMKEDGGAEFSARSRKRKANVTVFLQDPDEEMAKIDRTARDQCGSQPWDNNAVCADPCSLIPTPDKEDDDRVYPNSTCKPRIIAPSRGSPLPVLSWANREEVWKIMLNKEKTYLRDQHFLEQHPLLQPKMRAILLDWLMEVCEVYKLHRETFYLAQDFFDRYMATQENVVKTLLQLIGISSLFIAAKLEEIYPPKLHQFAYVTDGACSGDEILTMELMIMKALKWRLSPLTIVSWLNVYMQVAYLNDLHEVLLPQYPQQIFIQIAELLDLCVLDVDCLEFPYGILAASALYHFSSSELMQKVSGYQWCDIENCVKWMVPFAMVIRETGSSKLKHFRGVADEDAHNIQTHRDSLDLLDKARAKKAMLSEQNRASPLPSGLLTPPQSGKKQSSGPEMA
Sequence of CDK3/Cyclin E (Homo sapiens) (Q00526 whole entry, looked up): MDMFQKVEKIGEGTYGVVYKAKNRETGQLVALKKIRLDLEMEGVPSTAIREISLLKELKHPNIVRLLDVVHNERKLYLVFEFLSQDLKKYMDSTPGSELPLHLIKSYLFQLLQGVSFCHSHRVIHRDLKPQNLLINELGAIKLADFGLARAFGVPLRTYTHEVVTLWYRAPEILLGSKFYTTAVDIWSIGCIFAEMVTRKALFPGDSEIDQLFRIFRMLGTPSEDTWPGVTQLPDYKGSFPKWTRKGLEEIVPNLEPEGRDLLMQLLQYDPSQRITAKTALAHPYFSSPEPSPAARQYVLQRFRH

Sequence of Cyclin-dependent kinase 1 (Homo sapiens) (P06493 whole entry, looked up): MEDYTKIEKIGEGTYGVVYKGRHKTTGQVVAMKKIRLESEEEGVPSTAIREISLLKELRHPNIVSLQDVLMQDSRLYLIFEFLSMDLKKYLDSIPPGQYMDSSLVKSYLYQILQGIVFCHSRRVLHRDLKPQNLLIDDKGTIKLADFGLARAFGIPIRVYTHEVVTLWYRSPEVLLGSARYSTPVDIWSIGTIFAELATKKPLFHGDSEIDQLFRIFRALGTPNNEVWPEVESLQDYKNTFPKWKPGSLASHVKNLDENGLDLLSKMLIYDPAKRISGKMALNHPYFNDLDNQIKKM
Sequence of Casein kinase I isoform gamma-3 (Homo sapiens) (Q9Y6M4 whole entry, looked up, canonical isoform): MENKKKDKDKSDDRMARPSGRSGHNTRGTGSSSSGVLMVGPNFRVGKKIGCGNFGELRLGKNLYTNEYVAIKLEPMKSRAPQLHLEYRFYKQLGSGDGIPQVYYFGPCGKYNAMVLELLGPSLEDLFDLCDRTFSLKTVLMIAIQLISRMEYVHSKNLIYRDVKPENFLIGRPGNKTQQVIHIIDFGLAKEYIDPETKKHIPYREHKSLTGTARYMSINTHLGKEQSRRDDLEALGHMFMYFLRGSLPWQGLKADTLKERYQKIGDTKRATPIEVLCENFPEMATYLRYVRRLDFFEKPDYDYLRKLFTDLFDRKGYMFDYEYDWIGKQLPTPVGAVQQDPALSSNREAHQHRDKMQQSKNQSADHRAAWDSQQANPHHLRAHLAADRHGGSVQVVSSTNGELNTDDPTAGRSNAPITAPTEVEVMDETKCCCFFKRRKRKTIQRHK
Sequence of Casein kinase I isoform gamma-1 (Homo sapiens) (Q9HCP0 whole entry, looked up, canonical isoform): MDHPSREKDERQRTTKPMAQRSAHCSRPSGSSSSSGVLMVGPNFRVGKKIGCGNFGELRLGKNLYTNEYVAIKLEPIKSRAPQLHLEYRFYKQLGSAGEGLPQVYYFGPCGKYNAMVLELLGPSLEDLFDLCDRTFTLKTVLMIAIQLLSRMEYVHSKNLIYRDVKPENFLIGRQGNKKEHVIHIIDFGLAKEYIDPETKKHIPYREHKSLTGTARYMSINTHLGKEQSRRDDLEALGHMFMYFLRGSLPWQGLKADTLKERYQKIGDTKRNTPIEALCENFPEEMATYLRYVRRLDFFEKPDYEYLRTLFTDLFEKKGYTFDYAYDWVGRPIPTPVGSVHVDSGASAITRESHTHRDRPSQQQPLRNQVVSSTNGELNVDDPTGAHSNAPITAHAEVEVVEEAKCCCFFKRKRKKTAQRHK
Sequence of Casein kinase I isoform alpha (Homo sapiens) (P48729 2-337 limits assumed): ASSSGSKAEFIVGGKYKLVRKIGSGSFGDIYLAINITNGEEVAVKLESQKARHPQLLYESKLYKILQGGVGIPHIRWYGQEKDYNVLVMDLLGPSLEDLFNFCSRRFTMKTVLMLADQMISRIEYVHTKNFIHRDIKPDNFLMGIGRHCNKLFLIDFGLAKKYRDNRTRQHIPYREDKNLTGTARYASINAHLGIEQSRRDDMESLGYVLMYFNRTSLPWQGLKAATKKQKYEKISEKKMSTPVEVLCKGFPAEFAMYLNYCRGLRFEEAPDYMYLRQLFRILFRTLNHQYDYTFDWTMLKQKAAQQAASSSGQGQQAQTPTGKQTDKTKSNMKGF
Sequence of Casein kinase I isoform gamma-2 (Homo sapiens) (P78368 whole entry, looked up, canonical isoform): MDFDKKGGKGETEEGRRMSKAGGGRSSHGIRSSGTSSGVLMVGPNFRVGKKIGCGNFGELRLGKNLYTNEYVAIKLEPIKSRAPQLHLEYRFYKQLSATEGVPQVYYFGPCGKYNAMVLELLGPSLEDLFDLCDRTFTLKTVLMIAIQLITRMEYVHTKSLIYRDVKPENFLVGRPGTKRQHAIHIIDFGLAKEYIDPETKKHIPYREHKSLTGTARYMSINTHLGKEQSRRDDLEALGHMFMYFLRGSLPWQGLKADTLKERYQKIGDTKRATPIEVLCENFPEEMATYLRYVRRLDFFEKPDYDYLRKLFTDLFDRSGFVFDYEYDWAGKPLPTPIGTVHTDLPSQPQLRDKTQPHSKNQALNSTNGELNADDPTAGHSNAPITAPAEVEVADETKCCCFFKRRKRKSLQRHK

Structure (SMILES) | inhibition [1] [%] | inhibition [2] [%] | inhibition [3] [%] | inhibition [4] [%] | inhibition [5] [%] | inhibition [6] [%] | inhibition [7] [%] | inhibition [8] [%] | inhibition [9] [%] | inhibition [10] [%] | inhibition [11] [%] | inhibition [12] [%] | inhibition [13] [%] | inhibition [14] [%] | inhibition [15] [%] | inhibition [16] [%] | inhibition [17] [%] | inhibition [18] [%] | inhibition [19] [%] | inhibition [20] [%]
CCCN(CCS(C)(=O)=O)Cc1ccc(-c2ccc3ncnc(Nc4ccc(OCc5cccc(F)c5)c(Cl)c4)c3c2)o1 | 5.16 | 2.58 | 1.44 | 0.97 | 0.36 | 1.49 | 3.77 | 1.24 | 1.53 | 0.76 | 3.18 | -1.08 | 1.11 | 2.23 | 8.04 | 0.78 | -1.6 | 1.97 | 7 | 0.67
COC(=O)c1sc(-n2cnc3cc(OC)c(OC)cc32)cc1OCc1ccccc1C(F)(F)F | 28.6 | 3.74 | 4.56 | 2.04 | 1.18 | -3.52 | 1.68 | 4.13 | 4.8 | 2.8 | 4.73 | 3.9 | 2.94 | -0.15 | 1.15 | 1.51 | 3.81 | 4.73 | 8.33 | 3.47
Fc1ccc(-c2cc(-c3c[nH]nc3-c3ccccn3)ccn2)cc1 | 3.03 | 6.33 | 9.18 | 4.38 | 6.99 | 3.27 | 5.16 | 4.51 | 7.09 | 4.03 | 6.19 | 4.09 | 6.73 | 0.86 | -0.63 | 2.51 | 5.92 | 2.72 | 3.29 | 2.03
NS(=O)(=O)c1ccc(Nc2ncc(-c3ccccc3)o2)cc1 | 8.12 | 1.35 | 2.89 | 1.54 | 1.1 | 1.88 | 7.88 | 2.83 | 4.94 | 2.8 | 4.34 | 3.53 | 3.96 | 19.7 | 66.2 | 48.2 | 109 | 56.2 | 86.8 | 44.6
CCc1nn2ncccc2c1-c1ccnc(NC2CC2)n1 | 3.02 | 1.98 | 3.93 | 1.82 | 2.06 | 4.3 | 15.9 | 1.08 | 2.03 | 1.32 | 2.18 | 1.24 | 0.68 | 2.52 | 6.8 | 3.24 | 10.4 | 2.25 | 9.7 | -0.69
Nc1ncc(-c2cccc(S(N)(=O)=O)c2)c2scc(-c3ccc(F)c(Cl)c3)c12 | 3.47 | 3.24 | 4.96 | 2.48 | 2.51 | 6.19 | 36.5 | 2.96 | 4.15 | 2.73 | 3.79 | 2.58 | 4.97 | 1.33 | 2.57 | 1.79 | 2.91 | 2.68 | 5.08 | -2.34
Cc1cccc(Nc2ncc(-c3ccccc3)o2)c1 | 7.09 | 2.67 | 4.49 | 0.72 | 1.53 | 3.35 | 9.63 | 2.09 | 4.93 | 1.92 | 3.38 | 2.18 | 2.99 | 3.39 | 5.05 | 4.32 | 8.62 | 1.61 | 9.01 | -0.22
CN(C)CCOc1ccc(-c2nc(-c3ccncc3)c(-c3ccc4c(c3)CC/C4=N\O)[nH]2)cc1 | 3.98 | 1.85 | 2.25 | 3.34 | 2.43 | 3.41 | 7.2 | 2.51 | 4.6 | 2.26 | 4.12 | 3.08 | 3.59 | 1.59 | 5.87 | 1.86 | 11.1 | 6.01 | 7.95 | 3.78
COC(=O)Nc1nc2ccc(Oc3ccc(NC(=O)Nc4cccc(Cl)c4)cc3)cc2[nH]1 | -2.2 | 2.29 | 0.67 | -0.06 | -0.21 | 0.11 | 0.94 | 0.68 | 1.34 | 0.75 | 1.64 | 0.53 | 1.25 | -0.02 | 0 | -0.3 | -1.22 | 1.4 | 0.48 | 1.02
c1ccc(COc2ccc(Nc3ncnc4ccc(-c5ccco5)cc34)cc2)cc1 | 0.67 | -0.63 | 0.68 | 0.44 | -0.19 | -0.74 | 0.74 | 0.87 | 1.15 | 1.03 | 0.91 | 0.33 | 1.68 | 0.19 | 2.26 | 1.69 | 1.48 | 0.66 | 2.25 | 0.53
COc1ccc(-c2cc3c(N)ncnc3o2)cc1 | 1.62 | -1.68 | 1.43 | -1.12 | -0.58 | -2.35 | -1.14 | -1.13 | -0.49 | -0.59 | -0.54 | -0.97 | 0.61 | 2.33 | 6.06 | 1.51 | 2.69 | 1.72 | 5.09 | 0.47
CS(=O)(=O)CCNCc1coc(-c2ccc3ncnc(Nc4ccc(OCc5ccccc5)cc4)c3c2)c1 | 2.44 | 1.84 | 3.84 | 2.99 | 2.93 | 1.56 | 4.42 | 1.97 | 2.4 | 1.63 | 1.86 | 1.74 | 1.31 | 2.51 | 1.71 | 2.91 | 2.02 | 1.53 | 3.24 | -3.62
O=C(O[C@H]1CN[C@H](C#Cc2cc3ncnc(Nc4ccc(Cc5ccccc5)cc4)c3s2)C1)N1CCOCC1 | 1.65 | 0.42 | 0.57 | 1.12 | -0.88 | 0.51 | 1.74 | 2.25 | 2.28 | 2.49 | 2.93 | 2.83 | 0.75 | 0.31 | 1.96 | 0.69 | 0.19 | 1.15 | 1.72 | -2.04
N#Cc1c(NC(=O)CN2CCOCC2)sc2c1CCCC2 | 4.24 | -0.56 | 3.34 | 1.22 | 2.29 | 6.79 | 6.01 | 3.78 | 5.69 | 3.2 | 6.04 | 4.84 | 6.07 | 4.8 | 4.23 | 3.4 | 4.28 | 6.96 | 8.06 | 5.84
CCn1c(-c2nonc2N)nc2ccccc21 | 3.36 | 2.04 | 0.61 | 0.97 | -0.93 | 2.92 | 3.37 | 1.61 | 3.25 | 0.92 | 2.97 | 0.54 | 4.86 | -0.3 | 0.59 | 1.31 | 2.17 | 1.38 | 4.31 | 1.63
[O-][S+]1CCN(Cc2ccc(-c3ccc4ncnc(Nc5ccc(OCc6cccc(F)c6)c(Cl)c5)c4c3)o2)CC1 | 5.41 | 5.74 | 5.31 | 3.26 | 3.22 | 5.02 | 4.04 | 4.04 | 5.15 | 3.65 | 5.36 | 4.15 | 2.36 | 2.01 | -1.04 | 3.62 | 4.32 | 5.35 | 6.57 | 0.55
CCOc1ccc2c(-c3ccnc(Nc4cccc(C(F)(F)F)c4)n3)cnn2n1 | 13.1 | 2.69 | 3.46 | 0.15 | 0.22 | 0.42 | 0.35 | 2.16 | 3.1 | 2.06 | 3.07 | 1.18 | 1.86 | 0.34 | 6.63 | 1.78 | 8.89 | 3.35 | 14.1 | 2.12
